Laboratory results from PubChem BioAssay.
The source made the active and inactive calls. Unless noted, how the calls were made is not given here.

How the values were obtained:
[1] = resazurin metabolic signal in HepG2 cells – cell-based, resazurin fluorescence, 24 h, PK04 Diversity Set, profiling panel (AID 1172); details: HepG2 viability, higher = more signal; further: test concentration not given here
[2] = budding yeast growth changes without added modifier – OD600, strain BY4716, 24 h, basal condition, primary screen (AID 1173); details: S. cerevisiae BY4716 growth, OD600, 24 h; higher = more signal, called active from +8 up or from −8 down
[3] = viability profiling in MM1S myeloma cells – cell-based, resazurin fluorescence, basal, 24 h, PK04 Diversity Set, profiling panel (AID 1174); details: higher = more signal, called active from +8 up or from −8 down;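 further: MM1S multiple myeloma cell line; test concentration not given here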
[4] = target: Dihydroorotate dehydrogenase (quinone), mitochondrial (Plasmodium falciparum (isolate 3D7)) (UniProt Q08210); assay: inhibition of P. falciparum DHODH – biochemical, C-terminal His tag, absorbance 600 nm, primary screen (AID 1175); details: PfDHODH enzyme, DCIP absorbance 600 nm; higher = more signal, called active from +8 up or from −8 down;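 further: recombinant parasite enzyme with a five histidine tag at its C terminus; test concentration not given here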
[5] = inhibition of PAO1 biofilm formation – strain PAO1, LB-PBS medium, absorbance 600 nm, primary screen (AID 1176); further: test concentration not given here; details: P. aeruginosa PAO1 growth/biofilm, A600, 12 h; higher = more signal
[6] = growth modulation of vineyard yeast isolate – strain RM11-1a, OD600, basal, 24 h, primary screen (AID 1177);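 further: cultures grown under basal conditions with no added stressor; test concentration not given here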; details: S. cerevisiae RM11-1a growth, OD600, 24 h; higher = more signal, called active from +8 up or from −8 down
[7] = growth of efflux-deficient E. coli DRC39 – strain DRC39, OD650, 24 h, E. coli filamentation inducers, primary screen (AID 1178);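 further: growth measured as culture turbidity by optical density at 650 nm; test concentration not given here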; details: E. coli DRC39 acrAB, higher = more signal, called active from +8 up or from −8 down
[8] = growth of efflux-deficient E. coli DRC39 – strain DRC39, OD650, 48 h, E. coli filamentation inducers, primary screen (AID 1179);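 further: screen aims at cell division blockers that make cells filament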; details: E. coli DRC39 delta-acrAB growth, higher = more signal, called active from +8 up or from −8 down
[9] = viability profiling in RPMI8226 myeloma cells – cell-based, resazurin fluorescence, basal, 24 h, PK04 Diversity Set, profiling panel (AID 1180); details: higher = more signal;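 further: RPMI8826 multiple myeloma cell line at 5000 cells per well; test concentration not given here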
[10] = target: E3 ubiquitin-protein ligase XIAP (Homo sapiens) (UniProt P98170); assay: small molecules binding XIAP protein – biophysical, small-molecule microarray, fluorescence 635 nm, primary screen (AID 1181); details: higher = more signal;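 further: score merges 667 nm emission and signal to noise over triplicate slides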
Sequence of E3 ubiquitin-protein ligase XIAP (Homo sapiens) (P98170 whole entry, looked up): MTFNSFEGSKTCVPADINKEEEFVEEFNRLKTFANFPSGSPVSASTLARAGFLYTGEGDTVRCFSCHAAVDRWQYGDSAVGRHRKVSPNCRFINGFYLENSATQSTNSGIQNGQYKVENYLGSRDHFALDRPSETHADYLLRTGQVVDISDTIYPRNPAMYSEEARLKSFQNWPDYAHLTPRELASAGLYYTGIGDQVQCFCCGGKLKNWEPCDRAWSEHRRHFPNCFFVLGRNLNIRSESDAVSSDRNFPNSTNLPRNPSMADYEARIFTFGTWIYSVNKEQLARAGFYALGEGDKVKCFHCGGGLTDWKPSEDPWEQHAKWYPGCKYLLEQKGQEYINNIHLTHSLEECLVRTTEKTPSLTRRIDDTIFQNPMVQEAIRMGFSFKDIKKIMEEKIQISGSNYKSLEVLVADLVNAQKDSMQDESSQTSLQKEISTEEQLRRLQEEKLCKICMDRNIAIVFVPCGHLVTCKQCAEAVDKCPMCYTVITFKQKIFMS

Sequence of Dihydroorotate dehydrogenase (quinone), mitochondrial (Plasmodium falciparum (isolate 3D7)) (Q08210 whole entry, looked up): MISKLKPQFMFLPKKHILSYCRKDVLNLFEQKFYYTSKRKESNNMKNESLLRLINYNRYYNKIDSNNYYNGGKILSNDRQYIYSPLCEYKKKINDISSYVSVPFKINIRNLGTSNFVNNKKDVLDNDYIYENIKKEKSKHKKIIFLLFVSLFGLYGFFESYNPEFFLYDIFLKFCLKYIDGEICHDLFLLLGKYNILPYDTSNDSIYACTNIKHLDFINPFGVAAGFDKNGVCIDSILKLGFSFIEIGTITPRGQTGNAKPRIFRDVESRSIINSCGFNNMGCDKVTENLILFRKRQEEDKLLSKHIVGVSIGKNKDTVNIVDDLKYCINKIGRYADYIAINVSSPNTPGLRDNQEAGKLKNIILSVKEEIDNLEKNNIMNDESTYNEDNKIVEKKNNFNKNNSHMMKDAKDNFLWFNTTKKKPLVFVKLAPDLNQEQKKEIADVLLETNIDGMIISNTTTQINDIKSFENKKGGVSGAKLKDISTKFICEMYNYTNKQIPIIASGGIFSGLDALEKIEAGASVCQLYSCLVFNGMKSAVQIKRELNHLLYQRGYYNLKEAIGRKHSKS

| SMILES | z-score [1] | z-score [2] | z-score [3] | composite z-score [4] | z-score [5] | z-score [6] | z-score [7] | z-score [8] | z-score [9] | composite z-score [10] |
| --- | --- | --- | --- | --- | --- | --- | --- | --- | --- | --- |
| O=C1C2C=CC(C(O)CCc3ccccc3)N(Nc3ccccc3F)C2C(=O)N1c1ccccc1 (stereo not given) | 0.0011 | 0.14 (inactive) | 0.209 (inactive) | -0.442 (inactive) | 0.0083 (inactive) | -0.253 (inactive) | -0.837 (inactive) | 0.0277 (inactive) | 0.799 | 0.272 |
| COc1cc(COC(C)=O)ccc1OC(C)=O | 0.858 | -0.715 (inactive) | 0.101 (inactive) | -0.942 (inactive) | 0.317 (inactive) | -1.35 (inactive) | 1.17 (inactive) | 0.871 (inactive) | 0.614 | -0.269 |
| COc1cc(NN2C(C(O)c3ccco3)C=CC3C(=O)N(c4ccccc4)C(=O)C32)cc(OC)c1OC (stereo not given) | -1.41 | 1.58 (inactive) | -1.68 (inactive) | -2 (inactive) | 0.711 (inactive) | 0.178 (inactive) | -0.225 (inactive) | -1.32 (inactive) | -1.08 | -0.081 |
| C=CCC(OC(C)=O)[C@@H]1[C@@H](N(Cc2ccc(-c3ccccc3)cc2)C(=O)c2ccc(-c3ccccc3)cc2)c2cc(OCCCO)ccc2N1C(=O)Cc1ccc2ccccc2c1 (stereo not given in full) | 0.289 | 0.274 (inactive) | 0.7 (inactive) | -0.0366 (inactive) | 0.526 (inactive) | -0.357 (inactive) | -0.433 (inactive) | -0.5 (inactive) | 0.465 | 0.225 |
| [N-]=[N+]=NCc1ccccc1C[C@]1(C(N)=O)COC(c2ccc(OCCCO)cc2)=N1 | 0.252 | -1.66 (inactive) | 0.424 (inactive) | -0.0854 (inactive) | 0.466 (inactive) | -1.37 (inactive) | 1.23 (inactive) | 1.87 (inactive) | 0.399 | 0.144 |
| C=CCOC(=O)[C@H]1[C@@H]2C(=O)O[C@@H](c3ccccc3)[C@@H](c3ccccc3)N2[C@@H](c2ccc(OCCOC(=O)[C@@H]3C[C@@H]4C(=O)N[C@@H](CC(C)C)C(=O)N4[C@@H]3c3ccc(O)cc3)cc2)[C@]12C(=O)Nc1ccccc12 | 0.256 | 1.23 (inactive) | -0.347 (inactive) | -0.295 (inactive) | 2.94 (inactive) | 2.05 (inactive) | -0.149 (inactive) | -0.72 (inactive) | 0.169 | -0.0559 |
| O=C(CS)NCCCCCCNC(=O)[C@@H]1C[C@@H]2C(=O)NCC(=O)N2[C@@H]1c1cccc(OCCO)c1 | -0.3 | -0.419 (inactive) | -0.217 (inactive) | -0.216 (inactive) | 0.351 (inactive) | 0.752 (inactive) | 0.713 (inactive) | 1.16 (inactive) | -0.252 | 0.0346 |
| NCCCCCNC(=O)[C@@H]1C[C@@H]2C(=O)N[C@@H](Cc3ccccc3)C(=O)N2[C@@H]1c1ccc(O)cc1 | -1.74 | -0.576 (inactive) | -0.0591 (inactive) | -0.0741 (inactive) | 1.07 (inactive) | -0.56 (inactive) | -0.598 (inactive) | -0.384 (inactive) | 0.15 | 0.013 |
| CN1C(=O)C2C=CC(C(O)c3ccc([N+](=O)[O-])cc3)N(N3CCCCC3)C2C1=O (stereo not given) | -0.777 | 0.217 (inactive) | -0.51 (inactive) | 0.0871 (inactive) | 0.711 (inactive) | 0.189 (inactive) | -0.884 (inactive) | -1.24 (inactive) | -0.85 | 0.384 |
| C[C@@]1([C@@H](NC(=O)c2ccc(-c3ccccc3)cc2)c2ccc(Cl)cc2)C[C@H]1C1CCCCC1 | -0.953 | 1.52 (inactive) | -2.24 (inactive) | -0.0475 (inactive) | -0.195 (inactive) | 2 (inactive) | -0.325 (inactive) | -0.561 (inactive) | -6.37 | 0.119 |
| O=C1C2C=CC(C(O)c3cccc4ccccc34)N(Nc3ccccc3F)C2C(=O)N1c1ccccc1 (stereo not given) | 0.0332 | -0.103 (inactive) | -0.186 (inactive) | -0.629 (inactive) | 1.11 (inactive) | 0.0054 (inactive) | -0.844 (inactive) | -0.204 (inactive) | 0.0889 | 0.321 |
| C=C(C(=O)CC[C@@H](OC(=O)c1cccnc1)c1ccccc1OCCO)C(C)C | -0.0206 | -1.51 (inactive) | -0.444 (inactive) | -0.0125 (inactive) | 0.613 (inactive) | -0.337 (inactive) | 0.335 (inactive) | 0.195 (inactive) | -0.632 | -0.0872 |
| C=C(CCCC)/C(=C/C[C@H](OC(C)=O)c1ccccc1OCCO)c1cc(C(=O)OC)ccc1OC | -0.0696 | -0.863 (inactive) | 0.911 (inactive) | -2.1 (inactive) | -0.824 (inactive) | -0.0572 (inactive) | 0.427 (inactive) | 0.257 (inactive) | 0.682 | -0.28 |
| C=CCN1C(=O)[C@]2(O[C@H](CCn3cc([C@H](O)c4ccccc4)nn3)[C@@H]([Si](C)(C)c3ccc(OC)cc3)[C@@H]2C)c2ccccc21 | -1.25 | -0.242 (inactive) | -1.68 (inactive) | -0.591 (inactive) | 1.29 (inactive) | 0.507 (inactive) | 0.617 (inactive) | 0.169 (inactive) | -1.69 | -0.104 |
| C=CCC(OC(C)=O)[C@@H]1[C@@H](N(Cc2cc3ccccc3o2)C(=O)c2cccc3ccccc23)c2cc(OCCCO)ccc2N1C(=O)c1ccc(-c2ccccc2)cc1 (stereo not given in full) | -1.11 | -0.356 (inactive) | 0.353 (inactive) | -0.0369 (inactive) | -1.27 (inactive) | -0.208 (inactive) | 0.75 (inactive) | -0.11 (inactive) | 0.03 | -0.256 |
| COc1cc(C(O)C2C=CC3C(=O)NC(=O)C3N2Nc2ccccn2)cc(OC)c1OC (stereo not given) | -0.927 | 0.979 (inactive) | -1.57 (inactive) | 1.14 (inactive) | 1.16 (inactive) | 0.228 (inactive) | -1.24 (inactive) | -0.397 (inactive) | -2.04 | -0.031 |
| CC(C)(C)OC(=O)CC[C@]1(C(=O)N2CCOCC2)N=C(c2ccc(OCCCO)cc2)O[C@H]1c1ccccc1N=[N+]=[N-] | 0.548 | -0.515 (inactive) | -0.095 (inactive) | -0.793 (inactive) | -0.0684 (inactive) | 0.207 (inactive) | 0.453 (inactive) | 0.314 (inactive) | 0.187 | 0.115 |
| CCCCN1CC=CC23O[C@@H]4C=CCCOC(=O)C4[C@H]2C(=O)N(CCCCCCO)[C@@H]3C1=O (stereo not given in full) | 0.0635 | 0.254 (inactive) | -0.846 (inactive) | -1.01 (inactive) | -0.14 (inactive) | 0.308 (inactive) | 0.013 (inactive) | 0.383 (inactive) | -0.461 | -0.141 |
| O=C1O[C@H](c2ccccc2)[C@H](c2ccccc2)N2[C@H]1[C@@H](C(=O)N1CCCCCCC1)[C@]1(C(=O)Nc3ccc(C#CC4=CCCCC4)cc31)[C@H]2c1ccc(OCCO)cc1 | -0.881 | 0.362 (inactive) | 0.241 (inactive) | -0.585 (inactive) | 2.25 (inactive) | 0.6 (inactive) | 0.825 (inactive) | 0.286 (inactive) | 0.326 | 1.08 |
| COC(=O)[C@@]1(Cc2ccc(OC)cc2)[C@H]2c3cc(C(=O)N4CCCC4)n(CCN4CNCC4=O)c3C[C@H]2CN1C(=O)c1ccccc1 | -0.66 | 0.818 (inactive) | -0.359 (inactive) | 0.0916 (inactive) | 1.68 (inactive) | 1.22 (inactive) | -0.146 (inactive) | -0.199 (inactive) | 0.0221 | 0.778 |
| COCCOC(=O)N1C(=O)[C@@]2(c3cc(C#CCNC(N)=O)ccc31)[C@H](C(=O)N1CCN(c3ncccn3)CC1)[C@H]1C(=O)O[C@H](c3ccccc3)[C@H](c3ccccc3)N1[C@@H]2c1ccc(OCCO)cc1 | -0.488 | 1.51 (inactive) | -0.814 (inactive) | -0.0103 (inactive) | 2.43 (inactive) | 2.16 (inactive) | 0.142 (inactive) | 0.567 (inactive) | -0.83 | 0.0627 |
| C=CCN1C(=O)[C@]2(O[C@H](CCn3cc([C@H](O)c4ccccc4)nn3)[C@@H]([Si](C)(C)c3ccc(OC)cc3)[C@@H]2C)c2cc(N3CCC3=O)ccc21 | 0.0514 | 0.743 (inactive) | -1.85 (inactive) | 1.04 (inactive) | 0.0245 (inactive) | 2.44 (inactive) | 0.518 (inactive) | -0.0117 (inactive) | -1.67 | 0.0623 |
| CC(C)=CCN[C@H](CO)c1ccccc1 | -0.347 | -6.22 (inactive) | -0.362 (inactive) | -2.14 (inactive) | -0.517 (inactive) | -0.17 (inactive) | -0.387 (inactive) | -1.49 (inactive) | -0.974 | 0.213 |
| CC1(C)C2C=C(C(O)C3C=CC4C(=O)NC(=O)C4N3Nc3ccc(Cl)cc3Cl)C[C@@H]1C2 (stereo not given in full) | -2.13 | -7.58 (inactive) | -1.9 (inactive) | 0.356 (inactive) | 1.55 (inactive) | 0.84 (inactive) | -0.274 (inactive) | -1.08 (inactive) | -1.79 | -0.0769 |
| COC(=O)[C@H](Cc1ccccc1)N1CC2=C[C@@H](C3CC3)n3c(=O)n(C)c(=O)n3[C@H]2[C@@H]1[C@@H](O)Cc1ccccc1 | -0.0568 | -1.18 (inactive) | -1.07 (inactive) | -0.174 (inactive) | 0.0937 (inactive) | -0.143 (inactive) | -0.172 (inactive) | -0.228 (inactive) | 0.358 | -0.142 |
| O=C(OCc1ccccc1)C1=CCC2c3[nH]c4ccccc4c3C(=O)C1N2S(=O)(=O)c1ccccc1[N+](=O)[O-] (stereo not given) | -0.106 | 1.57 (inactive) | -1.2 (inactive) | -0.386 (inactive) | 0.381 (inactive) | 0.714 (inactive) | -1.04 (inactive) | -1.43 (inactive) | -0.878 | -0.113 |
